# PubChem BioAssay (NCI)
# Compounds without any hit were thinned out: in the full panel of roughly 83,000, 20% have a hit.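 Single-concentration screen, 48 h exposure, 96-well plates. Endpoint: percent growth. Below 10 = active.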 Unmarked numbers belong to inactive results. The source made the active and inactive calls.
# Columns and labels:
# Experiment in all cases: NCI-60 one-dose screen, 48 h (100 = growth as untreated, 0 = no growth, -100 = all killed)
# Settings in all cases: 10 µM unless noted
# NCI-H23 lung = system: NCI-H23 lung
# NCI-H226 lung = system: NCI-H226 lung
# HOP-62 NSCLC = system: HOP-62 NSCLC
# NCI-H460 lung = system: NCI-H460 lung
# HOP-92 NSCLC = system: HOP-92 NSCLC
# NCI-H522 lung = system: NCI-H522 lung
# A549/ATCC NSCLC = system: A549/ATCC NSCLC
# 786-0 renal = system: 786-0 renal
# COLO 205 colon = system: COLO 205 colon
SMILES,growth (NCI-H23 lung),growth (NCI-H226 lung),growth (HOP-62 NSCLC),growth (NCI-H460 lung),growth (HOP-92 NSCLC),growth (NCI-H522 lung),growth (A549/ATCC NSCLC),growth (786-0 renal),growth (COLO 205 colon)
COc1cc2c(c(OC)c1OC)CCC(c1cccc(NC(=O)c3cccc(Br)c3)c1)O2 (stereo unspecified),95.1%,93.7%,99.8%,100%,94%,81%,81.2%,93.7%,98.3%
C=C1C(=O)O[C@H]2[C@H]1CC/C(COC(=O)NCc1c[nH]c3ccc(F)cc13)=C\CC[C@@]1(C)O[C@@H]21,48.4%,4.11% (active),62.4%,27.9%,-18.1% (active),-75.2% (active),54.6%,-51.5% (active),-59.1% (active)
C#Cc1cccc(NC(=O)Nc2cccc(NC(=O)CCl)c2)c1,-82.8% [8.25 µM] (active),-12.1% [8.25 µM] (active),36.1% [8.25 µM],-32.2% [8.25 µM] (active),-53.1% [8.25 µM] (active),-37.5% [8.25 µM] (active),56.8% [8.25 µM],-65.1% [8.25 µM] (active),-51.3% [8.25 µM] (active)
COc1cc(C2=C(c3cn(C)c4ccccc34)COC2=O)cc(OC)c1OC,14.2%,15.3%,31.7%,,19.1%,3.38% (active),18.4%,20.9%,-4.65% (active)
CCN1Cc2nc3sc(C)c(C)c3c(=O)n2C=C1C,46.8%,77.8%,32.6%,,-14.7% (active),38.5%,86.8%,16.8%,111%
O=C(Cn1c(C(=O)c2ccccc2)nc2ccccc21)c1ccc(F)cc1,67.3%,84%,78.2%,,77.3%,-9.34% (active),79.3%,75.9%,119%
